# This is part of a sample that, as a whole, favours compounds with a hit. Of some 83,000 tested, about 20% had one in any assay.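 Each cell line was grown in a 96-well plate and treated with one concentration of compound for 48 hours. Values below 10 were considered active.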 A number with no mark means an inactive call. Active and inactive are the calls of the source.
# Key:
# Experiment in all cases: NCI-60 one-dose screen, 48 h (100 = growth as untreated, 0 = no growth, -100 = all killed)
# Details in all cases: 10 µM unless noted
# SR leukemia = tested on: SR leukemia
# RPMI-8226 leukemia = tested on: RPMI-8226 leukemia
# OVCAR-8 ovarian = tested on: OVCAR-8 ovarian
# OVCAR-5 ovarian = tested on: OVCAR-5 ovarian
# OVCAR-4 ovarian = tested on: OVCAR-4 ovarian
# SK-OV-3 ovarian = tested on: SK-OV-3 ovarian
# IGROV1 ovarian = tested on: IGROV1 ovarian
# OVCAR-3 ovarian = tested on: OVCAR-3 ovarian
# HS 578T breast = tested on: HS 578T breast
# NCI/ADR-RES ovarian = tested on: NCI/ADR-RES ovarian
# T-47D breast = tested on: T-47D breast
# BT-549 breast = tested on: BT-549 breast
# MDA-MB-435 melanoma = tested on: MDA-MB-435 melanoma
# SW-620 colon = tested on: SW-620 colon
# MCF7 breast = tested on: MCF7 breast
# HCT-116 colon = tested on: HCT-116 colon
# HCC-2998 colon = tested on: HCC-2998 colon
# KM12 colon = tested on: KM12 colon
# MDA-MB-468 breast = tested on: MDA-MB-468 breast
Compound,growth (SR leukemia),growth (RPMI-8226 leukemia),growth (OVCAR-8 ovarian),growth (OVCAR-5 ovarian),growth (OVCAR-4 ovarian),growth (SK-OV-3 ovarian),growth (IGROV1 ovarian),growth (OVCAR-3 ovarian),growth (HS 578T breast),growth (NCI/ADR-RES ovarian),growth (T-47D breast),growth (BT-549 breast),growth (MDA-MB-435 melanoma),growth (SW-620 colon),growth (MCF7 breast),growth (HCT-116 colon),growth (HCC-2998 colon),growth (KM12 colon),growth (MDA-MB-468 breast)
COc1ccc(C(=O)/C=C/c2ccc(Oc3nc(Nc4ccc(F)cc4)nc(N(C)C)n3)c(OC)c2)cc1,12.2%,4.01% (active),37.9%,82.6%,43.5%,94.4%,63.1%,57.2%,58.3%,40%,19.7%,-4.17% (active),51.4%,12.4%,15.6%,0.959% (active),100%,70.2%,40.6%
COc1ccc(NC(=O)Nc2ccc(OCc3ccc(F)cc3)cc2)cc1,78.7%,88.7%,40.2%,72.9%,20%,76.2%,78.1%,58.5%,29.4%,51.2%,84.7%,84.9%,83%,73.6%,57.6%,58.1%,90.8%,93.3%,77.5%
COc1ccc(/C=N/NC(=O)Cn2nc(Cc3ccc(OC)cc3)c3onc(C)c3c2=O)cc1,53.4%,53.7%,45%,52.2%,-9.28% (active),25.9%,77.6%,50.8%,36.3%,40.6%,40.7%,36.9%,62%,56.6%,45%,32.3%,6.89% (active),53%,67.4%
C#C[C@]1(O)CC[C@H]2[C@@H]3CC=C4c5sc(-c6ccc(O)c(O)c6)nc5CC[C@]4(C)[C@H]3CC[C@@]21C,-25.7% (active),-50.4% (active),-77.3% (active),-87% (active),-68.1% (active),-78.2% (active),-67.4% (active),-56.3% (active),-32.6% (active),-27.2% (active),-25.7% (active),-93.3% (active),-62.3% (active),-76.6% (active),-72.8% (active),-88.8% (active),-83.9% (active),-76.3% (active),-71.7% (active)
CC(C)Sc1nc(NCCc2c[nH]c3ccccc23)c(C#N)c(-c2ccc(F)cc2)n1,-19.8% (active),14.1%,57.3%,81.9%,59.1%,76.9%,90.4%,58.1%,43%,29.5%,20.8%,65%,58.7%,6.5% (active),4.29% (active),3.83% (active),21.5%,15.7%,2.22% (active)
O=C(COc1ccc(NC(=O)Nc2ccc(Cl)cc2)cc1)N/N=C/c1ccccc1,6.18% (active),-23.5% (active),-49% (active),-9.58% (active),-51.9% (active),-60.2% (active),-57.3% (active),-76.9% (active),-36.9% (active),-10.9% (active),-81.6% (active),-51.4% (active),-88.5% (active),-75.2% (active),-78.6% (active),-40% (active),-77.4% (active),-70.3% (active),-94.4% (active)
Cc1ccc(S(=O)(=O)c2nc(S(=O)(=O)c3ccc(C)cc3)c(N3CCC(O)CC3)s2)cc1,15.7%,53.4%,75.3%,104%,65%,97.6%,75.6%,72.9%,59.3%,74.5%,60.1%,49.5%,16.8%,44.7%,43.4%,53.7%,90.6%,72.6%,-20.7% (active)
CC(=O)OC[C@@]1(C)C2CC[C@]3(C)C(CC=C4C5CC(C)(C)CC[C@]5(C(=O)Nc5ccc(F)cc5)CC[C@]43C)[C@@]2(C)C[C@@H](OC(C)=O)[C@@H]1OC(C)=O (stereo not given in full),27.8%,13.5%,36.4%,78.7%,30.3%,45.1%,51.9%,42%,85.3%,40.6%,30.7%,41.7%,44.2%,36.8%,27.3%,22.9%,48.6%,44.6%,5.58% (active)
COC(=O)/C=C/c1cccc2c1C(=O)NC(C)(c1cc3cc4ccccc4cc3oc1=O)N2 (stereo not given),28%,40.2%,54.3%,63.3%,5.78% (active),95.6%,65.2%,32%,29.5%,35.2%,71.8%,45.2%,76.1%,54.3%,47.2%,44.5%,68.5%,53.7%,41%
CCOC(=O)COc1c(OC)c(OC)cc2oc(-c3cccc(C(=O)Nc4ccc(Cl)cc4)c3)cc(=O)c12,18.4%,38.5%,52%,81.4%,68.8%,75.4%,54.4%,23.3%,49.6%,36.5%,47.5%,21.2%,-11.8% (active),37.6%,15.7%,22.7%,76%,16.2%,68%
CC(C)CSc1nc(NCCc2c[nH]c3ccccc23)c(C#N)c(-c2ccc(Cl)cc2)n1,7.81% (active),36.3%,76.2%,80.5%,78.3%,81.7%,96.2%,76.4%,51.6%,54.7%,31.7%,83.5%,72.5%,24.9%,16.4%,19.5%,52.3%,35.1%,53.9%
C=C1CC[C@@H]2[C@]3(C)COC(c4ccco4)O[C@@H]3CC[C@@]2(C)[C@@H]1C/C=C1/C(=O)OCC1OC(C)=O (stereo not given in full),-21% (active),-30.9% (active),-8.73% (active),35.8%,48.2%,105%,9.51% (active),-28.9% (active),66.8%,8.21% (active),45.5%,-4.43% (active),31.9%,-8.09% (active),13.4%,-52% (active),31.8%,52.4%,-2.37% (active)
Cc1ccc(-c2nc(Nc3ccccc3S(N)(=O)=O)c3ccccc3n2)cc1,46.7%,59.7%,55.6%,85.3%,74.2%,91.4%,82.3%,97.1%,76.8%,55.7%,90.8%,115%,85.4%,85.8%,81.6%,40%,104%,65.3%,98.4%
CN(C)c1nc(NCCNS(=O)(=O)c2ccc(C(=O)/C=C/c3ccc(C(F)(F)F)cc3)cc2)nc(Nc2ccc(F)cc2)n1,-26.2% (active),0.159% (active),-62.1% (active),-68.9% (active),11.6%,66%,-40.6% (active),-86.7% (active),52.1%,-54.3% (active),15.7%,-71.2% (active),-81.1% (active),-77.1% (active),-78.6% (active),-59.1% (active),-95.7% (active),-78.9% (active),-23.6% (active)
OCC1(CCCc2ccccc2)CCCN(c2nccc3ccccc23)C1 (stereo not given),12.1%,5.11% (active),23.1%,62.4%,32.8%,57.7%,62.2%,45.6%,42%,11.8%,28.3%,-3.12% (active),41.2%,39.2%,12.3%,14.8%,60.3%,29.1%,-15.8% (active)

# From PubChem BioAssay (NCI)
